Reference: PubChem BioAssay (NCI)
The panel holds about 79,000 compounds, 15% with a hit somewhere; the sample as a whole holds those more often. Rule as the data show it: active = growth inhibition above about 70%; inactive = the rest.

Assays:
[1] = NCI Yeast Anticancer Drug Screen. Data for the rad50 strain (AID 155);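 also: 0% = growth of vehicle-only cultures of the same strain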; conditions: S. cerevisiae rad50 strain growth inhibition; at 50.0 µM; hits give high values
In short: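 Growth of the mutant yeast was measured after compound exposure and referenced to vehicle-treated cultures.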

[2] = NCI Yeast Anticancer Drug Screen. Data for the mec2-1 strain (AID 157); conditions: S. cerevisiae mec2-1 strain, at 50.0 µM, hits give high values
In short: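 mec2-1 yeast strain, carrying an alteration in DNA damage repair or cell cycle control, was exposed to compounds; growth inhibition was measured relative to vehicle-treated controls.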

[3] = NCI Yeast Anticancer Drug Screen. Data for the sgs1 mgt1 strain (AID 161);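 also: 0% = growth of cultures given vehicle only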; conditions: S. cerevisiae sgs1 mgt1 strain, at 50.0 µM, hits give high values
In short: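 Growth of a repair-deficient yeast mutant was monitored after compound treatment and expressed as inhibition relative to vehicle-treated cultures.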

[4] = NCI Yeast Anticancer Drug Screen. Data for the cln2 rad14 strain (AID 165);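 also: 0% = growth equal to vehicle treated cultures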; conditions: S. cerevisiae cln2 rad14 strain, at 50.0 µM, hits give high values
In short: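 Yeast carrying cln2 and rad14 alterations (cell cycle control and DNA damage repair) were exposed to compounds. Growth inhibition was measured against vehicle-treated controls.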

[5] = NCI Yeast Anticancer Drug Screen. Data for the bub3 strain (AID 167); conditions: S. cerevisiae bub3 mutant strain, at 50.0 µM, hits give high values
In short: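 Whole-cell yeast assay. The mutant strain was incubated with compounds, and growth inhibition was determined by comparison with vehicle-treated cells.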

[6] = NCI Yeast Anticancer Drug Screen. Data for the mlh1 rad18 strain (AID 175); conditions: S. cerevisiae mlh1 rad18 strain growth inhibition; at 50.0 µM; hits give high values
In short: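 Growth inhibition of the yeast strain was measured after compound exposure and expressed relative to vehicle-treated controls. The strain carries defined defects in DNA damage repair.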

Measured: growth inhibition

CC(C)=CCC/C(C)=C/COC(=O)N(c1ccccc1)c1ccccc1
inactive: [1] 5.95% | [2] -0.1% | [3] 3.9% | [4] -47% | [5] 3.6% | [6] -1.15%

O=C1c2cc([N+](=O)[O-])ccc2-c2c(F)cccc21
inactive: [1] 5.5% | [2] 8.25% | [3] -1% | [4] -32% | [5] 10.2% | [6] 4.1%

O=C(N/C(=C\c1cc(Cl)ccc1Cl)c1nc2ccccc2[nH]1)c1ccccc1
inactive: [1] 50.2% | [2] 8.65% | [3] 31.9% | [4] 25% | [5] 43.9% | [6] 42.3%

CCOc1ccc(N2CC(=O)N3CCCC(c4ccccc4)N3C(=O)C2)cc1 (stereo unspecified)
inactive: [1] -23.7% | [2] -10.9% | [3] 13.4% | [4] 4.9% | [5] 12.1% | [6] 8.55%

CN(C)c1ccc(S(=O)c2ccc(N(C)C)cc2)cc1
inactive: [1] -30.4% | [2] -27.9% | [3] -44.9% | [4] -4.75% | [5] -48.4% | [6] -35%

COc1cc(/C=C/Cc2cc3c(cc2O)OCO3)cc(OC)c1OC
inactive: [1] 0.7% | [2] -15.6% | [3] 0.55% | [4] -21.6% | [5] -1.9% | [6] 0.75%

CC(=O)Nc1nc(C)c(S(=O)(=O)Cl)s1
inactive: [1] 27.5% | [2] 10.4% | [3] 33% | [4] 23.2% | [5] 14.8% | [6] 19.6%

O=C(CCc1cccs1)OC1CCCCC1
inactive: [1] 9% | [2] 7.05% | [3] 4.4% | [4] 13.6% | [5] 9.35% | [6] 20.9%

CC(=O)Nc1c(CCCCc2ccccc2)[nH]c(=O)[nH]c1=O
inactive: [1] 1.8% | [2] 22.5% | [3] 25.8% | [4] 1.4% | [5] 17% | [6] -0.95%

COC1OC(COC(=O)c2ccccc2)C(SC(=O)c2ccccc2)C1OC(=O)c1ccccc1 (stereo unspecified)
inactive: [1] -21.1% | [2] -1.35% | [3] -32.5% | [4] -2% | [5] -1.4% | [6] -12.5%

COc1ccc(Cl)cc1NC(=O)Nc1cc(C)ccc1Cl
inactive: [1] -8.35% | [2] 25.8% | [3] 27.4% | [4] -25.2% | [5] 28.8% | [6] 9.9%

COc1ccccc1OC(=O)Nc1ccc(S(=O)(=O)N(C)C)cc1
inactive: [1] 28.2% | [2] 8.5% | [3] 0% | [4] 4.1% | [5] 8.65% | [6] 6.65%

CCCCCCSCCO
inactive: [1] -13.2% | [2] -35% | [3] -11.9% | [4] 23.6% | [5] -30.9% | [6] 2.55%

COc1ccccc1C(=O)C1OC1c1ccc(Cl)cc1Cl (stereo unspecified)
inactive: [1] 19.1% | [2] -9.7% | [3] -6.9% | [4] -32% | [5] 6.85% | [6] 5.05%

CN1C(C(=O)Nc2ccccn2)=C(O)c2ccccc2S1(=O)=O
inactive: [1] 5% | [2] 15.5% | [3] 5.1% | [4] 0.9% | [5] -1.75% | [6] 8.25%

CC1(c2cccc(N)c2)OCCO1
inactive: [1] 7.4% | [2] -7.2% | [3] 7.35% | [4] -7.9% | [5] 12.7% | [6] 11.9%

CCOP(=O)(OCC)/C(C#N)=C/c1cc(OC)ccc1OC
inactive: [1] 28.4% | [2] -4.75% | [3] -2.65% | [4] -8.9% | [5] -13.4% | [6] 11.8%

CCc1c(O)c2c(=O)n(C)c(=O)n3c4ccccc4n(c1=O)c23
inactive: [1] 40.4% | [2] 41.4% | [3] 45.7% | [4] 26.8% | [5] 38.9% | [6] 39.8%

CCCCOB(OCCCC)OCCCC
inactive: [1] 6.1% | [2] -3.25% | [3] -12.6% | [4] 11.8% | [5] -1.65% | [6] -21.9%

COC(=O)COC(=O)C1C(C(N)=O)N(CC(=O)OC)CCN1CC(=O)OC (stereo unspecified)
inactive: [1] 0.2% | [2] -0.9% | [3] -27.4% | [4] -7.35% | [5] -3.9% | [6] -5.95%

N#CCC(=O)NCc1ccncc1
inactive: [1] -13.8% | [2] -50.4% | [3] -24.7% | [4] 7.85% | [5] -41% | [6] -13.1%

C/C=C/C(=O)Nc1cc(Cl)ccc1C
inactive: [1] -1.25% | [2] -8.1% | [3] -4.95% | [4] -52.1% | [5] 9.4% | [6] 5.55%

CCOC(=O)C(=O)Nc1ccccc1
inactive: [1] 43.8% | [2] -1.4% | [3] 21% | [4] -21.1% | [5] -4.15% | [6] 18.8%

NC(=S)N/N=C1/CC(=O)N(c2ccccc2)C1c1ccccc1 (stereo unspecified)
inactive: [1] 32.6% | [2] 13.2% | [3] 37% | [4] -2.8% | [5] 32.4% | [6] 38.9%

C1CCC(C2CCCC[N-]2)[N-]C1.[Cl][Cu][Cl] (stereo unspecified)
inactive: [1] 7.35% | [2] 10.3% | [3] 9.85% | [4] 9.6% | [5] -4.85% | [6] 13.7%

COc1ccc(/C(=N\O)C(c2ccc(OC)cc2)C(Cl)(Cl)Cl)cc1 (stereo unspecified)
inactive: [1] 52.8% | [2] 38.9% | [3] 38.9% | [4] 14.7% | [5] 16.6% | [6] 44.9%

Ic1ccccn1
inactive: [1] 15.3% | [2] -11.3% | [3] -9.05% | [4] -29.8% | [5] -8.15% | [6] -1.2%

CON1C(=O)c2ccccc2C1=O
inactive: [1] 1.15% | [2] 4% | [3] -7.85% | [4] -4.6% | [5] -22.4% | [6] -9.3%

CCCCC(CCCC)NCC(C)OC(=O)c1ccc(N)cc1 (stereo unspecified)
inactive: [1] 20.6% | [2] -2.35% | [3] 0.5% | [4] -26.8% | [5] -6% | [6] 16.3%

O=C(C[n+]1ccccc1Br)c1ccc(I)cc1
inactive: [1] -32.9% | [2] 2% | [3] 10.3% | [4] -6.95% | [5] 17.1% | [6] 29.9%

C=CCNC(=S)/N=C/C(C(=O)Nc1ccccc1OC)=C(\C)O
inactive: [1] -17.4% | [2] -19.2% | [3] -27.3% | [4] -9.85% | [5] -34.5% | [6] -16.3%

CC(=O)Nc1c(C)cccc1F
inactive: [1] 2.35% | [2] 6.45% | [3] -3.95% | [4] 12.1% | [5] 3.3% | [6] -12.4%

COC(=O)/C=C(\S/C=C(/c1ccccc1)N1CCn2c(C(=O)c3ccccc3)c(C(=O)OC)c(C(=O)OC)c21)C(=O)OC
inactive: [1] 27.4% | [2] 32.6% | [3] 43.8% | [4] 11.4% | [5] 54.1% | [6] 15.2%

CC1CCCC(C(O)(C(=O)O)C2CCCCC2)C1 (stereo unspecified)
inactive: [1] 23.2% | [2] 12.6% | [3] 22.4% | [4] 13.1% | [5] 13.1% | [6] 26.6%

COc1ccc(C(=O)C(C(=O)CCC(=O)Nc2cccc(Cl)c2)c2ccc(OC)cc2)cc1 (stereo unspecified)
inactive: [1] -25.1% | [2] -9.4% | [3] -20.2% | [4] -4.9% | [5] 0.5% | [6] -0.15%

CCC(CCC(C)C)(SCC(N)=O)C(=O)O (stereo unspecified)
inactive: [1] -4.75% | [2] -5.15% | [3] -26% | [4] -39.3% | [5] 0.2% | [6] -38%

COC1C(CO)OC(n2c3c(Cl)cccc3c3c4c(c5c6cccc(Cl)c6[nH]c5c32)C(=O)NC4=O)C(O)C1O (stereo unspecified)
inactive: [1] 16.8% | [2] 8.45% | [3] -1.4% | [4] 20.4% | [5] 7.4% | [6] -21.1%

CCCCNC(=O)NC1CC(OC2CC(O)(C(C)=O)Cc3c(O)c4c(c(O)c32)C(=O)c2c(OC)cccc2C4=O)OC(C)C1O (stereo unspecified)
inactive: [1] 30.2% | [2] 14.9% | [3] 22.9% | [4] 0.8% | [5] 1.25% | [6] 29.9%

Cc1c(Cl)c(N)c(Cl)c(Cl)c1Cl
inactive: [1] 15.7% | [2] -4.5% | [3] 19.1% | [4] -7.3% | [5] 28.6% | [6] 8.75%

CC(=O)OCc1ccc2ccccc2c1
inactive: [1] -9.35% | [2] -29.7% | [3] -10.8% | [4] -3.2% | [5] -7.65% | [6] -14.7%

O=S(=O)(/C=C/c1ccc(F)cc1)Cc1ccccc1
inactive: [1] -3.2% | [2] -15.6% | [3] 0.65% | [4] 12.9% | [5] -4% | [6] 11.7%
